Test results reported in the supplement of paper PMC6555819.

These sequences were tested on RARb homodimer (NR concentration 270 nM) (assay: PBM binding z-score (relative to random genomic background probes); higher = stronger binding; sequences stand for … in GC…GCGATTGACAGCGTAGAATGAAGG).
Procedure, shortened: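 Each nuclear receptor dimer, without ligand, was incubated for 1 h on custom Agilent 4×180K protein-binding microarrays. Binding was detected with antibodies against each partner (one per run), and scanned fluorescence was regression-normalized. The binding z-scores are referenced to random human genomic background probes.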
Sequence CAAGCTAGGTCAAGAGGTCAAAGTCCGCTTCCCG has a PBM binding z-score of 5.7. TTACCAAGGTGAAAGGTCGTTGAGGCACGCCTTG gave a PBM binding z-score of 2.61. CCTGCTAGGTCTATGGTCAGCTAAAGCAGCTCGC gave a PBM binding z-score of 0.163. Work on AGTCATAGTTCACTAGGTAACGTAAGATTCAGCT yielded a PBM binding z-score of 2.32. Work on ACTAGTTGGTAAGCTGAGGTCACACACAATTCGG yielded a PBM binding z-score of 4.01. Sequence GCTGCTAGGTCAGGTTGGTCGGCTAACGGGTACG has a PBM binding z-score of 2.31. CCTACTGGGCCAAGGTCTTTGATCAGTCAAAGCA was tested, and the PBM binding z-score was 0.263. With ATATGAAGGTTATCGGGTCATTCAGTTTGCGCAT the PBM binding z-score was 3.17. Work on GCTGCTAGGTCAGGTTGGTCTGCTAACGGGTACG yielded a PBM binding z-score of 2.51. Sequence CTCGAAAGGTCGGTTGAGGTGAGTAAACGGATAA has a PBM binding z-score of 2.42. CGTCGGAGGACAGAAGGTCAGAGCTGTCCGCTTT showed a PBM binding z-score of 3.36. In the case of AGTCAAAGTTCACGAGGTAACGTAAGATTCAGCT, the PBM binding z-score is reported as 4.91. Sequence ATATGTAGCTTAAGGGTCATTCAGGTTGGTTCGC has a PBM binding z-score of 3.64. CCGACTGGGCCATTCAGAGGTCATTGATCATATG showed a PBM binding z-score of 3.91. ATCTCTAGGTAAAGTTCAGCGAAAGATCGATAGA gave a PBM binding z-score of 2.94. Work on CGTCCAAGGTCAGCAGGTCACTGAAAGCGACGTG yielded a PBM binding z-score of 5.25. TAGCCTAGGTCAGATCGGGGCAGTATACGCTATA showed a PBM binding z-score of 2.27. With CGTCCAAGGTCAACAGGTCAGTGAAAGCGACGTG the PBM binding z-score was 5.3. In the case of CGTCAAAGTTCAACTAAGTTAACGTAAAGCACGC, the PBM binding z-score is reported as 4.02. TCTAGGAGGACACGAAGGTCAGAGCTTTCCAGAG was tested, and the PBM binding z-score was 3.47. In the case of AGTCAAAGTTCACGACGAGGTAACGTAAAGCACG, the PBM binding z-score is reported as 4.35. For CAAACTAGGTCACGAAAGGTCAACGTCGAATGAC, the PBM binding z-score was 6.16. With AGTCAAATTTCACTAGGTAACGTAAGATTCAGCT the PBM binding z-score was 0.0165. In the case of CGAACTAGGTCAGAACAGGACAGTTAAGGATGAT, the PBM binding z-score is reported as 2.09. Sequence GATACAGAGTCAGCTAGAGGCCAGAGTATGGAAA has a PBM binding z-score of -0.00482. For CCCCGGAGGACAGAAGGTCAGAGCTGTCCGCTTT, the PBM binding z-score was 3.7. For AGTCCAAGTTCACTAGGTAACGTAAGATTCAGCT, the PBM binding z-score was 1.95. CGTCAAAGCTCAACTAAGGTAACGTAAAGCACGC gave a PBM binding z-score of 0.161. TTACGAAGGTGAAAGGTCGTTGATGCACGCCTTG was tested, and the PBM binding z-score was 2.49. In the case of CATACAGGGTCCGCTAGGCCAGAGTAGGGACGGC, the PBM binding z-score is reported as -0.0807. With CCTACTGGGCCATTCAGAGGTCATTGATCATATG the PBM binding z-score was 3.93. In the case of ATCGAATGGTCGAAGGTGAGTATACCCACCCGAA, the PBM binding z-score is reported as 0.0928. For TAGCCTAGGACATGCGGGCCAGTATAGTGTCGGC, the PBM binding z-score was -0.329. For GCTGCTAGGTCAGGATGGTCAGCTAACGGGTACG, the PBM binding z-score was 2.65. In the case of CCTCGGAGGACAGAAGGTCAGATCTGTCCGCTTT, the PBM binding z-score is reported as 3.49. ATCTCTAGGTAAAGTTCATTGAAAGATCGATAGA showed a PBM binding z-score of 1.97. Work on CAGCCTAGGTGAGGGCCAGTATAGGAGGAACGTT yielded a PBM binding z-score of 0.105. In the case of GCTGCTAGGTCAGGTTGGTCAACTAACGGGTACG, the PBM binding z-score is reported as 2.85. For CGTCGGAGGACAACAGGAGGTCAGAGCTGCCAGA, the PBM binding z-score was 3.63.
